# A selection: hits, their analogues and other compounds. The true share with any hit is near 8.3%.
# VP16 counter – Gal4-VP16 reporter inhibition counter-screen; Drosophila S2 Gal4-VP16 UAS-luciferase, luminescence, 20 h; Potency, µM (series often up to 53.6 µM), for inactives: at the top dose activity, negative = inhibition, most hits filed as inhibitors; hit rate 3.5% among 310,000; AID 2546;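 further: Gal4-VP16 expression switched on by copper sulfate through the metallothionein promoter; potency means the concentration at half of the fitted maximal effect; on the % scale 0 is the no-effect control and ±100 the full control effect; nearly all actives have a fitted effect of over 50% in size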
# MCF10A rereplic – induces DNA re-replication in MCF 10a normal breast cells | AID 624296 | hit rate 2.9% among 350,000 | MCF 10A DNA re-replication, Hoechst nuclear intensity, 48 h | Potency, µM (top dose mostly 46.1 µM), inactives show at the top dose activity, positive = re-replication, most hits filed as activators; further: potency means the concentration at half of the fitted maximal effect; % of control where 0% means no effect; nearly all actives have a fitted effect of over 50% in size
# RORgamma inh – ROR gamma (mouse) transcription inhibition. AID 2551. Drosophila S2 Gal4-RORgamma UAS-luciferase reporter, 20 h. Potency, µM (titrated, usually from 53.6 µM), without a hit: at the highest dose activity change, negative = inhibition, actives largely listed as inhibitors. hit rate 5.4% among 310,000; further: potency means the concentration at half of the fitted maximal effect; on the % scale 0 is the no-effect control and ±100 the full control effect; nearly all actives have a fitted effect of over 60% in size
# Target sequence (P51450 whole entry, looked up, the tested form may be a part): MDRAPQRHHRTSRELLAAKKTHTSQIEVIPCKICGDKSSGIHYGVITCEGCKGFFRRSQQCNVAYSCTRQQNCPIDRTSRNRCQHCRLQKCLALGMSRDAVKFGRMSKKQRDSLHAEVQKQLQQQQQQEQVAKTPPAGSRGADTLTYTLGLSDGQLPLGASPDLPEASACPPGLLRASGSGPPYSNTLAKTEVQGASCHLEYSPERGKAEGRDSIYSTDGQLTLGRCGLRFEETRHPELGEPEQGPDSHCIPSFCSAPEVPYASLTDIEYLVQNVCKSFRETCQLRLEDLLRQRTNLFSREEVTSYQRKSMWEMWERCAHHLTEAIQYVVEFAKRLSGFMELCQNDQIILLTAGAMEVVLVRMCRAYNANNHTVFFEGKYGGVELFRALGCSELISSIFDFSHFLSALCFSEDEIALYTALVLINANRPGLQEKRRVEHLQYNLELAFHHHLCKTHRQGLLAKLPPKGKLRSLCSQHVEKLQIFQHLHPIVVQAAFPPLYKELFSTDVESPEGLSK
#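 Stably transfected Drosophila Schneider cells are the test system, with ROR gamma fused to Gal4 and luciferase under UAS control; luminescence is read after 20 hr of 700 uM copper sulfate induction at ambient temperature.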
# BCR signal inh – blocks chronic active B-cell receptor signaling | ABC-DLBCL IkBa-CBG/CBR reporter, luminescence ratio, 4 h | Potency, µM (highest dose often 46.1 µM), for inactives: at the highest dose activity change, negative = inhibition, most hits filed as inhibitors | hit rate 0.05% among 340,000 | AID 493014; active means well fitted inhibition curve with a large enough effect in the signal ratio, with a control signal flat, not every such curve was filed as active; inconclusive means small, poorly fitted or top-dose-only effect, or effect the other way, or a change in a side signal; the % refers to the signal ratio;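 further: potency means the concentration at half of the fitted maximal effect; plate controls were basal doxycycline-induced cells for no effect and cells given 10 µM MG132 for full effect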
#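 TMD8 human ABC-DLBCL cells with doxycycline-inducible IκBα–green luciferase fusion and unfused red luciferase, in 0.5% FBS medium; compounds up to 46 uM, 4 h at 37C. Green/red luminescence ratio, filter-overlap corrected, fitted to concentration-response curves.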
# Giardia killer – Giardia lamblia killing; activity change, % at 7.66 µM, hits read low; AID 540267; Giardia lamblia trophozoite viability; hit rate 0.15% among 340,000; in the data active means activity change below about -80%; inconclusive means between about -30% and that limit;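 further: parasites exposed to compound for two days anaerobically before the ATP read; on the % scale 0 is the no-effect control and ±100 the full control effect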
#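 Each well holds 100 Giardia trophozoites and compound. After two days (48 hrs) at 37 deg C in anaerobic conditions, ATP is quantified by luminescence.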
# SW480 rereplic – induces DNA re-replication in SW480 colon adenocarcinoma cells. SW480 DNA re-replication, Hoechst DNA content imaging, 48 h. AID 624297. Potency, µM (titrated, usually from 46.1 µM), inactives show at the top dose re-replication activation, actives largely listed as activators. hit rate 1.8% among 340,000; further: potency means the concentration at half of the fitted maximal effect; % of control where 0% means no effect; nearly all actives have a fitted effect of over 55% in size
#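 Quantitative HTS format with DMSO vehicle controls; 48 hr drug incubation at 37 C, then 40 min Hoechst staining and scanning imager measurement at 405 nm excitation.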
# * hit, by the source's call; ? = inconclusive; nt = no result given; ! = not confirmed by another sample; [ ] = dose if it differs, or a comment. Unless noted, the call rests on the fitted dose curve; in most records, active means well fitted curve in the direction sought with a large enough effect; inconclusive means small, poorly fitted or top-dose-only effect, or another doubt; inactive means no such curve, though single readings can be large; an effect the other way counts as inactive or inconclusive.
SMILES,VP16 counter,MCF10A rereplic,RORgamma inh,BCR signal inh,Giardia killer,SW480 rereplic
COC(=O)C(O)(c1ccc(NC(=O)NC2CCCCC2)cc1)C(F)(F)F (stereo not given),3%,-8%,?,-5%,-17,-691%
COc1ccccc1OCCCn1cc(C=O)c2ccccc21,0.002µM*,-2%,?,?,-6,-3%
CCN(CC)C(=O)Cn1c(=O)oc2ccccc21,-1%,0%,-3%,?,0,?
O=C(NN=Cc1ccc(N(CCCl)CCCl)cc1)c1cc(=O)[nH]c(=O)[nH]1,nt,?,nt,nt,8,7.3µM*
C#Cc1cccc2c1c(C(=O)c1ccc(Cn3c(C)nc4cnccc43)c(F)c1)cn2C(=O)N(C)C,4%,nt,10%,nt,nt,nt
C=CCOC(C)=O,3%,nt,9%,nt,nt,nt
CN(CCS(=O)(=O)c1ccc(Cl)cc1)Cc1cccnc1,3%,21µM*,21%,-13%,0,?
NP(=O)(Oc1ccccc1Cl)Oc1ccccc1Cl,-15%,0.65µM*,5%,10%,4,-25%
CCOP(=O)(OCC)c1nc(-c2ccc(Cl)cc2)oc1NCc1ccccc1,-2%,2%,43%,16%,6,-16%
CCOC(=O)C(O)(c1ccc(NC(=S)NC(=O)c2ccc(Cl)cc2Cl)c(C)c1)C(F)(F)F (stereo not given),?,?,13µM*,?,6,22%
CC(=O)OC1(C)CC(C)C(=O)C(C(O)CC2CC(=O)NC(=O)C2)C1 (stereo not given),nt,17%,nt,nt,?,0%
O=[N+]([O-])c1cccc2ccccc12,-4%,nt,3%,nt,nt,nt
CC(C)c1ccc(-n2c(-c3ccccc3)c[n+]3c2CCc2ccccc2-3)cc1,3.5µM*,?,4.5µM*,?,0,0%
CC(C)(C)C(O)C(Cc1ccc(Cl)cc1Cl)n1cncn1 (stereo not given),0%,nt,18%,nt,nt,nt
C=C(C)Cn1c(-c2cccs2)n[nH]c1=S,14µM*,14%,13µM*,8%,30,0%
O=C(CCl)NN=C(c1ccccc1)c1ccccc1,-11%,15µM*,-5%,-2%,36,?
CC(C)[C@@]1(NC(=O)[C@@H]2C[C@@H]3c4cccc5[nH]cc(c45)C[C@H]3N(C)C2)O[C@@]2(O)[C@@H]3CCCN3C(=O)[C@H](Cc3ccccc3)N2C1=O,?,21µM*!,2.8µM*!,?,15,18µM*!
CC/C(=N\NC(=O)c1ccccc1)c1c(O)n(C2CCCCC2)c(=O)[nH]c1=O,?,-3%,14µM*,?,-13,-21%
O=C(CCl)Nc1sccc1C(=O)c1ccccc1,nt,?,nt,nt,-27,?
CCC(C)NC(=O)c1cc2cc3ccc(OC)cc3nc2o1 (stereo not given),13%,-7%,?,?,0,-1%
O=[N+]([O-])c1ccc(-c2ccc(C=Nc3cccc4ccccc34)o2)cc1,-6%,8.2µM*,3%,-1%,12,12µM*
CN(C)C(=O)Nc1ccc(Cl)cc1,19%,nt,-1%,nt,nt,nt
CC(C)(OOC(C)(C)c1ccccc1)c1ccccc1,4%,nt,43%,nt,nt,nt
COCCN(C(=O)CCl)c1c(C)cccc1C,11%,nt,10%,nt,nt,nt
O=C(O)c1cc(O)c(O)c(O)c1,?,-1%,10µM*!,nt,nt,-8%
SMILES,VP16 counter,MCF10A rereplic,RORgamma inh,BCR signal inh,Giardia killer,SW480 rereplic
O=C(/C=C/Nc1ccc(Br)cc1F)c1ccco1,7.9µM*,-9%[9.22 µM],7.1µM*,?,?,15%
C/C=C(\C)C(=O)N[C@@H](c1ccccc1)[C@@H](O)C(=O)O[C@H]1C[C@@]2(O)[C@@H](OC(=O)c3ccccc3)C3[C@](C)(C(=O)[C@H](OC(C)=O)C(=C1C)C2(C)C)[C@@H](O)C[C@H]1OC[C@@]31OC(C)=O (stereo not given in full),-25%,0.29µM*,?,8%,10,1.2µM*
COc1cc2c(cc1OC)[C@@H]1C(=O)c3ccc4oc(C(C)C)cc4c3OC1CO2 (stereo not given in full),0.32µM*,nt,5µM*,nt,nt,nt
COCCOC(=O)c1c(C)n(C)c2ccc(OC(=O)N(C)C)cc12,-2%,-12%,36%,-5%,-19,-13%
CCCc1cc2c(n1Cc1ccco1)C(C)C1CN(C(=O)c3ccccc3)C(C)(C(=O)OC)C21 (stereo not given),4%,nt,19%,nt,nt,nt
CCOc1cc2c(cc1OCC)-n1cccc1C(c1cccc(OCC)c1O)NC2 (stereo not given),-1%,18µM*,10%,-12%,?,1%
CCN(CC)S(=O)(=O)c1cccc(-c2nnc(SCc3nnc(-c4cccs4)o3)n2N)c1,-7%,10%,?,?,6,1%
CC1C2Cc3ccc(O)cc3[C@]1(C)CCN2CCc1ccccc1 (stereo not given in full),nt,-22%,nt,-1%,9,-13%
COc1ccc(CN2CCN(C(=O)Cn3c(=O)oc4cc(Cl)ccc43)CC2)c(OC)c1OC,?,25%,?,-14%,41,19%
C(=N\Nc1ccc2ccccc2n1)/c1ccc2c(c1)OCCO2,2µM*,23µM*,2.5µM*,?,-28,?
Brc1cccc(-c2ccccc2)c1,1%,nt,1%,nt,nt,nt
CCOC(=O)C1CCCN(c2ccc([N+](=O)[O-])c3nonc23)C1 (stereo not given),-4%,13%,-34%,?,-95*,-11%
S=c1[nH]nc(-c2ccco2)n1-c1cccc2ccccc12,13µM*,3%,7.9µM*,-5%,-12,0%
O=C(Cc1cc(=O)oc2cc(O)ccc12)NN=Cc1ccc(N(CCCl)CCCl)cc1,nt,?,nt,nt,28,?

# High-throughput results from PubChem.
